# In the supplement of paper PMC9177965:
# Values joined by “and” are separate entries in the source; they are usually repeats but may differ in a detail not shown here. Identical values can stand only once.
# Tested on: HT29 sg-Ctrl (RNF43 wildtype)
# Experiment: cell viability activity relative to DMSO (negative = inhibition); higher = more viable cells (less growth inhibition)
# Details: 5 µM; 96 h
# Description: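 Broad Repurposing Library primary screen at a single dose of 5 uM. HT29 sg-Ctrl and HT29 RNF43 G659fs CRISPR-edited isogenic cells were seeded at 2500 cells/well in 384-well plates in duplicate and treated for 96 h. Viability was read by CellTiter-Glo and reported as % activity relative to DMSO, with MG132 as the positive control (negative = growth inhibition).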
row,SMILES,cell viability activity
1,Cc1cc(C(=O)NOCCO)c(Nc2ccc(I)cc2F)n(C)c1=O,-88.5%
2,CC(C)C[C@H](NC(=O)[C@H](Cc1ccccc1)NC(=O)c1cnccn1)B(O)O,-94.6%
3,Nc1nccc2c1ncn2[C@@H]1C=C(CO)[C@@H](O)[C@H]1O,-40.1%
4,CCOc1cc2ncc(C#N)c(Nc3ccc(OCc4cccc(F)c4)c(Cl)c3)c2cc1NC(=O)/C=C/CN(C)C,-28.1%
5,Clc1ccc(C2(c3ccc(-c4cn[nH]c4)cc3)CCNCC2)cc1,-86.8%
6,CN[C@@H]1C[C@H]2O[C@@](C)([C@@H]1OC)n1c3ccccc3c3c4c(c5c6ccccc6n2c5c31)C(=O)N[C@H]4O,-91.7%
7,CNCCCOc1cc(F)c(-c2c(Cl)nc3ncnn3c2N[C@@H](C)C(F)(F)F)c(F)c1,-62.1%
8,COc1cc(OC)c(/C=C/S(=O)(=O)Cc2ccc(OC)c(OP(=O)(O)O)c2)c(OC)c1,-12.1%
9,O=C(NNc1nc2cc(F)ccc2n2cccc12)c1cnccn1,-88.3%
10,C#Cc1cccc(Nc2ncnc3cc(OC)c(OCCCCCCC(=O)NO)cc23)c1,-71%
11,COC(=O)Nc1nc2cc(C(=O)c3ccc(F)cc3)ccc2[nH]1,-51.2%
12,C=C1/C(=C\C=C2/CCC[C@]3(C)[C@@H]([C@H](C)CCCC(C)C)CC[C@@H]23)C[C@@H](O)C[C@@H]1O,-70%
13,CC1(C)CC(Oc2ccc(-c3ccc(-c4cn[nH]c4)cc3O)nn2)CC(C)(C)N1,-89.2%
14,COc1ccc(NC(=O)c2ccc(-c3ccc(-c4noc(C)n4)cc3C)cc2)cc1N1CCN(C)CC1,-57.8%
15,CC1(C)CC(=O)c2c(C(F)(F)F)nn(-c3ccc(C(N)=O)c(N[C@H]4CC[C@H](OC(=O)CN)CC4)c3)c2C1,-84.8% and -87.4% and -83.8%
